{
  "source": "PubChem BioAssay AID588473",
  "about": "(Sanford-Burnham Center for Chemical Genomics, 2011)",
  "note": "Out of some 350,000 compounds screened, about 1,600 (0.46%) were called active.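 How the source made its calls: active means activation of at least 50%, plus an integration ratio under a set limit after plate pattern correction; inactive means the rest.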 The list comes from a sample in which actives are over-represented; it also holds similar structures and randomly drawn compounds.",
  "data": [
    {"system": "CRF-binding protein / CRF receptor 2 complex (human)", "assay": "activators of CRF-R2 with CRF-BP – cell-based, HEK293, calcium dye fluorescence, uHTS, primary screen (AID 588473);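 further: plate controls were neutral control wells without compound for no effect and CRF at EC100 for full effect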", "details": "calcium dye fluorescence (FLIPR), at 13.2 µM, stronger effect = higher value, percent of saturating CRF peptide response", "values": [
      {"molecule": "COc1cc(CNCc2ccc3c(c2)OCO3)c([N+](=O)[O-])cc1OC", "activation": "-1.29% (inactive)"},
      {"molecule": "CCN(CC)C(=O)C1=C(C)N(Cc2ccc(F)cc2)C(=O)C(CC(=O)NCc2cccc3ccccc23)C1", "note": "(stereo not given)", "activation": "-1.12% (inactive)"},
      {"molecule": "Cc1ccc(C(=O)N/N=C/c2sc(=O)n(Cc3cccc(C(=O)O)c3)c2Cl)cc1", "activation": "1.16% (inactive)"},
      {"molecule": "COCCCNC(=O)[C@H]1N2C(=O)c3ccccc3C2SC1(C)C", "note": "(stereo not given in full)", "activation": "53.6% (active)"},
      {"molecule": "Cc1onc(-c2ccccc2)c1C(=O)NNC(=S)NC(=O)c1ccc(F)cc1", "activation": "181% (active)"},
      {"molecule": "COc1ccc(S(=O)(=O)/N=C2\\C=C(NS(=O)(=O)c3ccccc3)C(=O)c3ccccc32)cc1", "activation": "-1.4% (inactive)"},
      {"molecule": "CCN(CC)c1ccc(NC(=O)C2CCC(CNc3c(N4CCCC4)c(=O)c3=O)CC2)c(C)c1", "note": "(stereo not given)", "activation": "-1.59% (inactive)"},
      {"molecule": "CCCc1cc(=O)n2[nH]c(SCc3ccccc3)nc2n1", "activation": "1.41% (inactive)"},
      {"molecule": "O=C(N/N=C/c1cc(Br)c(O)c([N+](=O)[O-])c1)C(O)(c1ccccc1)c1ccccc1", "activation": "-0.94% (inactive)"},
      {"molecule": "O=C(Nc1ccc2ccccc2c1)/C(=C\\c1ccc2c(c1)OCO2)NC(=O)c1ccco1", "activation": "1.15% (inactive)"},
      {"molecule": "Cc1cccc(CC2(O)C(=O)Nc3ccccc32)n1", "note": "(stereo not given)", "activation": "-0.62% (inactive)"},
      {"molecule": "N#C/C(=C\\c1ccc(N2CCOCC2)o1)C(=O)N1CCOCC1", "activation": "57.8% (active)"},
      {"molecule": "CCCc1nc2c(c(=O)c3ccccc3n2C)c(=O)n1C1CCCCCC1", "activation": "137% (active)"},
      {"molecule": "O=C(CSc1nnc(-c2ccc([N+](=O)[O-])cc2)o1)Nc1ccccn1", "activation": "-0.44% (inactive)"},
      {"molecule": "CCCCN1C[C@H](c2ccc(Br)cc2)[C@@H](CC(=O)Nc2ccc(Br)cc2)C1=O", "activation": "-0.04% (inactive)"},
      {"molecule": "COc1cc(SC#N)ccc1N=Cc1c(C)[nH]n(-c2ccc(C)cc2)c1=O", "activation": "-2.61% (inactive)"},
      {"molecule": "COc1ccccc1-c1nnc(-c2ccc(F)cc2)o1", "activation": "0.06% (inactive)"},
      {"molecule": "CCn1cc(CN2CCN(CC(C)(C)C)C(CCO)C2)c2ccccc21", "note": "(stereo not given)", "activation": "4.34% (inactive)"},
      {"molecule": "Cc1cc(=O)n2nc(N3CCCC(C(=O)NCc4ccc(Cl)cc4)C3)sc2n1", "note": "(stereo not given)", "activation": "-0.87% (inactive)"},
      {"molecule": "C=CCOc1cccc(C2C(C(=O)c3ccc(C)o3)=C(O)C(=O)N2CCN2CCOCC2)c1", "note": "(stereo not given)", "activation": "0.15% (inactive)"},
      {"molecule": "CN(C(=O)COC(=O)c1ccc(Br)o1)c1c(N)n(Cc2ccccc2)c(=O)[nH]c1=O", "activation": "1.22% (inactive)"},
      {"molecule": "CN1C(=O)/C(=C\\c2ccc(-c3ccccc3)o2)SC1=S", "activation": "177% (active)"},
      {"molecule": "C#CCN(N(C)c1ncc(C(F)(F)F)cc1Cl)S(=O)(=O)c1ccc2ccccc2c1", "activation": "64.8% (active)"},
      {"molecule": "COc1ccc(C(=O)NNC(=O)c2cc(C)[nH]n2)cc1", "activation": "-0.62% (inactive)"},
      {"molecule": "O=C(NC(=O)N1CCOCC1)c1ccccc1", "activation": "5.54% (inactive)"},
      {"molecule": "COC(=O)c1cc(NC(=O)c2nn(C)c(=O)c3ccccc23)cc(C(=O)OC)c1", "activation": "-0.23% (inactive)"},
      {"molecule": "CC(C)CNC(=O)/C=C/C(=O)O", "activation": "-1.76% (inactive)"},
      {"molecule": "CCCN(CCC)c1nc2c(C)cccn2c(=O)c1/C=C1/SC(=S)N(Cc2ccco2)C1=O", "activation": "36.9% (inactive)"},
      {"molecule": "O=C(Nc1ccccc1C(F)(F)F)N1CCCC1c1cccnc1", "note": "(stereo not given)", "activation": "0.09% (inactive)"},
      {"molecule": "O=C(O)C(c1ccccc1)N1C(=O)/C(=C\\c2ccc(-c3cccc(Cl)c3)o2)SC1=S", "note": "(stereo not given)", "activation": "53.1% (active)"},
      {"molecule": "CCOc1cc(/C=C(\\C#N)c2nc(-c3cccs3)c(NC(C)=O)s2)ccc1O", "activation": "222% (active)"},
      {"molecule": "CCCc1c(C(=O)N/N=C(\\C)CCc2ccc(OC)cc2)nnn1-c1nonc1N", "activation": "-0.36% (inactive)"},
      {"molecule": "O=C(COC(=O)C1(c2ccc(F)cc2)CCCC1)N1CCNC1=O", "activation": "-1.56% (inactive)"},
      {"molecule": "CCOC(=O)N1CCN(C(=O)c2nn(-c3ccc(C)cc3)c(=O)c3c2c2ccccc2n3C)CC1", "activation": "3.98% (inactive)"},
      {"molecule": "CCCC(=O)Nc1ncnc2c1ncn2[C@@H]1O[C@@H]2OP(=O)(O)OC[C@H]2[C@H]1OC(=O)CCC", "activation": "-0.33% (inactive)"},
      {"molecule": "COCCCNCC(=O)Nc1sc(C)c(C)c1C(=O)OC", "activation": "-2.35% (inactive)"},
      {"molecule": "CCc1nnc(NC(=O)CSc2nc(SC)ns2)s1", "activation": "113% (active)"},
      {"molecule": "CC1=C(C(=O)OC2CCCCC2)C(c2cccnc2)n2ncnc2N1", "note": "(stereo not given)", "activation": "-0.1% (inactive)"},
      {"molecule": "COc1ccc(/C=C2/SC(=O)N(CCCCCC(=O)Nc3ccccc3C(=O)O)C2=S)cc1", "activation": "-2.58% (inactive)"},
      {"molecule": "COc1ccc(NC(=O)N(C)C[C@H]2Oc3ncc(C#C[C@@H](C)O)cc3C(=O)N([C@H](C)CO)C[C@H]2C)cc1", "activation": "5.65% (inactive)"},
      {"molecule": "O=C(OCCN=C1NS(=O)(=O)c2ccccc21)c1cccc([N+](=O)[O-])c1", "activation": "-1.89% (inactive)"},
      {"molecule": "O=C(/C=C(O)/C=C/c1ccc(O)cc1)/C=C/c1ccc(O)cc1", "activation": "123% (active)"},
      {"molecule": "Cc1ccnc2nc(C(=O)OCC(=O)N(CC(C)C)CC(C)C)nn12", "activation": "3.18% (inactive)"},
      {"molecule": "O=S(=O)(c1cccc(C(F)(F)F)c1)N1CCN(c2cnccn2)CC1", "activation": "-0.32% (inactive)"},
      {"molecule": "Cc1ccc2oc(=O)ccc2c1", "activation": "-1.36% (inactive)"},
      {"molecule": "CC(C)[C@H](NC(=O)N1c2ccccc2NC(=O)[C@@H]1C(C)C)C(=O)N[C@H](C(=O)O)c1ccccc1", "activation": "0.51% (inactive)"},
      {"molecule": "COC(=O)C1(O)CC(C(C)C)=NN1C(=O)c1ccc(Cl)cc1", "note": "(stereo not given)", "activation": "0.23% (inactive)"},
      {"molecule": "Cc1nn(C)cc1N1C(=O)c2cccc3c(N)ccc(c23)C1=O", "activation": "200% (active)"},
      {"molecule": "CC1(C)C2CCC13CS(=O)(=O)NC3C2", "note": "(stereo not given)", "activation": "-2.27% (inactive)"},
      {"molecule": "Nc1nc(SCC(=O)NCCN2CCOCC2)nc2sc3c(c12)CCC3", "activation": "2.46% (inactive)"},
      {"molecule": "N#C/C(=C\\N1CCOCC1)S(=O)(=O)c1ccc(Cl)cc1", "activation": "-0.74% (inactive)"},
      {"molecule": "O=C(CCc1ccccc1)NNC(=O)COc1ccc(Cl)cc1", "activation": "-0.46% (inactive)"},
      {"molecule": "COC(=O)c1c(CCl)noc1C(=O)NC(C)C", "activation": "0.17% (inactive)"},
      {"molecule": "CC1CCCCC1NCC(=O)Nc1ccccc1C(=O)Nc1ccccc1", "note": "(stereo not given)", "activation": "-2.89% (inactive)"},
      {"molecule": "C=C(C)Cn1c(C)cc(C)c(S(=O)(=O)c2ccccc2C)c1=O", "activation": "-0.15% (inactive)"},
      {"molecule": "CCO[C@H]1OC(C(=O)N2CCN(Cc3ccccc3)CC2)=C[C@@H](c2cn(C(C)=O)c3ccccc23)[C@@H]1CCCO", "activation": "-0.99% (inactive)"},
      {"molecule": "Cc1cccc(C)c1N1CCN(S(=O)(=O)N2CCCCC2)CC1", "activation": "152% (active)"},
      {"molecule": "Cc1cccc(C)c1N1CCN(S(=O)(=O)N2CCOCC2)CC1", "activation": "16.7% (inactive)"},
      {"molecule": "COc1ccc(CN2CCn3ncc(C(=O)Nc4ccc(Cl)cc4Cl)c3C2=O)cc1", "activation": "1.96% (inactive)"},
      {"molecule": "COCCN(C(=O)CCC(=O)Nc1nccs1)C(C(=O)NC(C)(C)C)c1ccc(Cl)cc1", "note": "(stereo not given)", "activation": "0.68% (inactive)"}
    ]}
  ]
}
